The source of these data is PubChem BioAssay (NCI).

Compounds without any hit were thinned out: in the full panel of roughly 83,000, 20% have a hit.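 Assay: single dose, 48 h. Readout: percent growth (0 = no net growth; negative = cell death). Active: <10.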 Calls of active or inactive are those of the source.

The experiment relates to CCRF-CEM leukemia. As to the kind of experiment: NCI-60 one-dose screen, 48 h (100 = growth as untreated, 0 = no growth, -100 = all killed). The following applies: 10 µM unless noted. As for the experimental part: Growth inhibition of the CCRF-CEM human tumor cell line is measured as a screen for anti-cancer activity. Cells are grown in 96 well plates and exposed to the test compound for 48 hours. Compounds are tested at a single concentration, which is 10^-5 M for most compounds. The reported endpoint is percent growth (GI% or GIPRCNT), where numbers from 0 - 100% represent growth inhibition, and numbers from -100% - 0 represent cell death. For example, a value of 40 represents 60% growth inhibition. A value of 0 means no net growth occurred over the course of the experiment. A value of -40 indicates 40% of cells at the beginning of the experiment died by the end of the experiment. A value of -100 means all cells are dead at the end of the experiment.
NCI-60 Human Tumor Cell Lines Screen was performed using the standard one-dose NCI protocol, which is described in more detail at https://dtp.cancer.gov/discovery_development/nci-60/default.htm.
Compounds with GIPRCNT values below 10 were considered active. Activity score was based on GIPRCNT using the following formula: […]
Score is 0 for GIPRCNT values of 100 or above, 50 for GIPRCNT values of 0, and 100 for GIPRCNT values of -100.
Consider `CCCCn1c(C)nc2ccc(Nc3nc(N4CCN(C)CC4)nc4nc[nH]c34)cc21`, for which the growth is 90.5% (inactive).
The value for `Cc1cc(Nc2ncnc3ccc(NC4=NC(C)(C)CO4)cc23)ccc1Oc1ccn2ncnc2c1` was 11.7% (inactive); that for `COc1cc(Nc2c(C#N)cnc3cc(OCCCN4CCN(C)CC4)c(OC)cc23)c(Cl)cc1Cl` was 38.9% (inactive); that for `CNC(=O)c1cccc2cc(Oc3ccnc4cc(OCC5(N)CC5)c(OC)cc34)ccc12` was 44.4% (inactive).
The value for `OCCNC(=S)Nc1ccc(-c2nc(N3C[C@H]4CC[C@@H](C3)O4)c3cccn3n2)cc1` was 18.9% (inactive); that for `Cc1cn(-c2cc(NC(=O)c3ccc(C)c(Nc4nccc(-c5cnccn5)n4)c3)cc(C(F)(F)F)c2)cn1` was 60.5% (inactive).
The value for `CN1CCN(c2nc(C3=C(c4c[nH]c5ccccc45)C(=O)NC3=O)c3ccccc3n2)CC1` was 100% (inactive); that for `COc1cc(CCc2cc(NC(=O)c3ccc(N4C[C@@H](C)N[C@@H](C)C4)cc3)n[nH]2)cc(OC)c1` was 29.6% (inactive).
Take `CN(C)CCn1c(=O)c2c3cc4c(cc3n(CCN(C)C)c2c2ccc(Cl)cc21)OCO4`: the growth was 14.4% (inactive).
The value for `Cc1cccc(Cl)c1NC(=O)c1cnc(Nc2cc(N3CCOCC3)cc(N3CCOCC3)c2)s1` was 63.2% (inactive); that for `CCC1(/C=N/NC(N)=S)NC(=O)NC1=O` (stereo not given) was 102% (inactive); that for `NS(=O)(=O)c1ccc(CCN2C(=O)/C(=C\c3ccc(Cl)cc3)C=C2c2ccc3ccccc3c2)cc1` was 106% (inactive).
As to `CCCS(=O)(=O)Nc1ccc(F)c(C(=O)c2c[nH]c3ncc(-c4ccc(Cl)cc4)cc23)c1F`, the growth is 26.9% (inactive).
The value for `COc1ccc(C2OC(c3cc(-c4cc5ccccc5o4)nn3-c3ccccc3)=NN2C(C)=O)cc1` (stereo not given) was 95.5% (inactive).
As for `c1cc(OCCN2CCCCC2)cc(-c2n[nH]c3ccc(-c4ncn[nH]4)cc23)c1`, the figure is 84.9% (inactive); as for `NC(=O)N1N=C(c2ccc(Cl)cc2)CC1c1cn(-c2ccccc2)nc1-c1ccc(Cl)cc1` (stereo not given), 85.2% (inactive).
As for `Cc1nn(-c2nc3ccccc3[nH]2)c2c1C(c1ccc(O)cc1)CC(=O)N2` (stereo not given), the figure is 17.7% (inactive); as for `Cc1ccccc1Nc1nc2nonc2nc1Nc1cccc(C)c1C`, 50.6% (inactive).
Consider `N#Cc1c(-c2ccc(C(F)(F)F)cc2)cc(NCC2CCS(=O)(=O)CC2)n2c1nc1ccccc12`, for which the growth was 86.2% (inactive).
As for `CC(=O)OC1Oc2ccccc2-c2oc(=O)c(-c3cc4ccc(N(C)C)cc4oc3=O)cc21` (stereo not given), the figure is 6.68% (active); as for `COC(=O)[C@@H](OC)[C@@H]1Cc2cc3cc(OC4CC(OC5CC(O)C(O)C(C)O5)C(O)C(C)O4)c(C)c(O)c3c(O)c2C(=O)[C@H]1OC1CC(OC2CC(OC3CC(C)(O)C(O)C(C)O3)C(O)C(C)O2)C(O)C(C)O1` (stereo not given in full), 2.91% (active); as for `CNC(=O)c1cc(COc2nnc(Nc3ccc(Cl)cc3)c3ccoc23)ccn1`, 98.2% (inactive).
As for `CC1(COc2ccc3c(c2)ncn3-c2ccc3cccc(N4CCC(N)CC4)c3n2)COC1`, the figure is 2.15% (active); as for `O=C(c1ccccc1)C(c1ccccc1)N1CCOCC1` (stereo not given), 91.2% (inactive).
As for `Cc1ccc(C(=O)Nc2ccc(CN3CCN(C)CC3)c(C(F)(F)F)c2)cc1C#Cc1cnc2cccnn12`, the figure is -29.5% (active); as for `Cc1c(N)ccc(-c2ccc(N)c(C)c2S(=O)(=O)O)c1S(=O)(=O)O`, 102% (inactive); as for `CC1(C)NC(=O)c2[nH]c3c(Cl)c(Cl)ccc3c2C1C#N` (stereo not given), 70.3% (inactive).
Take `O=C(Nc1ccc(Nc2ncnc3sc4c(c23)CCOC4)cc1)Nc1ccc(Cl)c(C(F)(F)F)c1`: the growth is 86.7% (inactive).
The value for `C=C1C(=O)O[C@H]2[C@H]1CC/C(CNC(=O)c1cc3cc(OC)ccc3[nH]1)=C\CC[C@@]1(C)O[C@@H]21` was -19.3% (active).
The value for `COC(=O)[C@H](Cc1ccc(O)cc1)NC(=O)[C@@H](OC)[C@@H]1Cc2cc3cc(OC4CC(OC5CC(O)C(O)C(C)O5)C(O)C(C)O4)c(C)c(O)c3c(O)c2C(=O)[C@H]1OC1CC(OC2CC(OC3CC(C)(O)C(O)C(C)O3)C(O)C(C)O2)C(O)C(C)O1` (stereo not given in full) was 11.1% (inactive).
On to `Cc1cc(O)cc(-c2c(-c3ccnc(-c4cccnc4)c3)cnn2C)c1`, for which the growth was 61.7% (inactive).
As for `Cc1ccsc1C(NC(=O)c1ccccc1)c1cc(Cl)c2cccnc2c1O` (stereo not given), the figure is 9.96% (active); as for `C[C@H](NC(=O)c1c(N)nn2cccnc12)c1cc2cccc(C#Cc3cnn(C)c3)c2c(=O)n1-c1ccccc1`, 13.8% (inactive).
The value for `CN1CCN(Cc2ccc(NC(=O)c3[nH]ncc3Nc3ncnc4sc5c(c34)CCCC5)cc2)CC1` was -16.2% (active); that for `CC(C)=CCc1cc2c(cc1O)C1=C(C(=O)C3=C(NCCS3(=O)=O)C1=O)C(C=C(C)C)O2` (stereo not given) was 0.962% (active); that for `O=C(Nc1cn[nH]c1-c1nc2ccc(CN3CCOCC3)cc2[nH]1)NC1CC1` was 13.9% (inactive).
Turning to `CCCCCCCCCNCCCCCCCCC`, the growth is 23.7% (inactive).
As for `CC(C)[C@@H](C)/C=C/[C@@H](C)[C@H]1CCC2=C3C=CC4=CC(=O)CC[C@]4(C)[C@H]3CC[C@@]21C`, the figure is 82.2% (inactive); as for `O=C(Nc1cccc([N+](=O)[O-])c1)c1ccc(Cl)c(Cl)c1`, 82.7% (inactive).
The value for `COc1cc2ncnc(Nc3ccc(O)cc3)c2cc1OC` was 77.7% (inactive).
